Experimental data as given in the supplement of paper PMC6853941.
A number with no mark means an inactive call.

The compounds below were run on MCF10A (assay: perturbation Mahalanobis distance of morphological profile vs DMSO controls (Mahalanobis distance (SD units)); higher = stronger morphological change, active = 7 or more). Settings: screen batch: Batch2_Mahalanobis_Distance; 72 h.
Experimental: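 MCF10A cells were seeded onto drugs dispensed acoustically into 384-well plates, using one dose per drug chosen from its human peak plasma concentration, and incubated for 72 h at 37 °C. Cells were stained for DNA, tubulin and mitochondria and imaged; 78 CellProfiler features were extracted, plate-normalised and compared with DMSO wells.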

Structure (SMILES) | perturbation Mahalanobis distance
CC1(C)N=C(N)N=C(N)N1c1ccc(Cl)cc1 [Cycloguanil] (3.4 µM) | 2.22
CN(Cc1cnc2nc(N)nc(N)c2n1)c1ccc(C(=O)N[C@@H](CCC(=O)O)C(=O)O)cc1 [Methotrexate] (0.44 µM) | 17.5 (active)
CCCN[C@H]1CCc2nc(N)sc2C1 [Pramipexole] (0.15 µM) | 2.65
CO/N=C(\C(=O)N[C@@H]1C(=O)N2C(C(=O)O)=C(CSc3nnnn3C)CS[C@H]12)c1csc(N)n1 [Cefmenoxime] (183.8 µM) | 4.1
CN1C(=O)CC(c2ccccc2)C1=O (configuration not stated) [Phensuximide] (52.9 µM) | 2.78
CC/C(=C(\c1ccccc1)c1ccc(OCCN(C)C)cc1)c1ccccc1 [Tamoxifen] (6.7 µM) | 2.63
NC(=O)OCC(COC(N)=O)c1ccccc1 [Felbamate] (205.7 µM) | 2.91
NC(=O)[C@@H]1CSSCCC(=O)N[C@@H](CCCCN=C(N)N)C(=O)NCC(=O)N[C@@H](CC(=O)O)C(=O)N[C@@H](Cc2c[nH]c3ccccc23)C(=O)N2CCC[C@H]2C(=O)N1 [Eptifibatide] (5.3 µM) | 2.48
CC(=O)/C(C#N)=C(\O)Nc1ccc(C(F)(F)F)cc1 [Teriflunomide (A77 1726)] (66.9 µM) | 2.47
CN1CCN(CCCN2c3ccccc3Sc3ccc(C(F)(F)F)cc32)CC1 [Trifluoperazine] (0.12 µM) | 3.67
C[C@@](N)(Cc1ccc(O)c(O)c1)C(=O)O [Methyldopa] (118.4 µM) | 3.85
Cc1nc2n(c(=O)c1CCN1CCC(c3noc4cc(F)ccc34)CC1)CCCC2 [Risperidone] (73 µM) | 2.4
O=c1[nH]cc(F)c(=O)[nH]1 [5-Fluorouracil] (2.5 µM) | 16.5 (active)
C1CNCCN1 [Piperazine Hexahydrate] (5.8 µM) | 2.76
CC(=O)S[C@@H]1CC2=CC(=O)CC[C@]2(C)[C@H]2CC[C@@]3(C)[C@@H](CC[C@@]34CCC(=O)O4)[C@H]12 [Spironolactone] (3 µM) | 5.83
OCCN(CCO)c1nc(N2CCCCC2)c2nc(N(CCO)CCO)nc(N3CCCCC3)c2n1 [Dipyridamole] (19.8 µM) | 3.01
CN1CCC(=C2c3ccccc3CCc3cccnc32)CC1 [Azatadine] (0.43 µM) | 2.53
